Source: PubChem BioAssay
Pf Dd2 inh: inhibitors of Plasmodium falciparum Dd2 growth | P. falciparum Dd2 growth, SYBR Green, 72 h | Potency, µM (series often up to 28.9 µM), without a hit: at the top dose activity, negative = inhibition, hits mostly inhibitors | hit rate 4.3% among 120,000 | AID 1347417; active = well fitted inhibition curve with a large enough effect;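 note: plate controls were DMSO vehicle for no effect and reference drug for full effect; nearly all actives have a fitted effect of over 65% in size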
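Readout: SYBR Green fluorescence, 485 nm excitation, 535 nm emission, after ~16 h lysis at 37C. Before that, Dd2-infected red cells (2.5% hematocrit) grew 72 h with compound, 29 uM top final concentration.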
* marks the source's active call; other numbers are inactive results; [ ] = another dose, or the depositor's remark. The entries come from a sample that favours hits as a whole. Potency is the fitted concentration of half-maximal effect.

What do the screens show for `CCC(=O)N1CCc2cc(Br)cc(S(=O)(=O)N3CCCC(C(=O)Nc4cccc(C)c4C)C3)c21` (stereo not drawn)?
Pf Dd2 inh: 5µM*

How did COc1ccc(CN2CCc3nn(C)c(=O)n3CC2)cc1Cn1cccn1 do in these assays?
Pf Dd2 inh: 13%

How did N#Cc1ccccc1S(=O)(=O)N[C@H]1CO[C@H]2[C@@H]1OC[C@H]2OC(=O)Nc1ccc(Oc2ccccc2)cc1 do in these assays?
Pf Dd2 inh: inactive

What do the screens show for `c1cc(-c2cc(-c3ccc(N4CCOCC4)nc3)cn3cncc23)ccn1`?
Pf Dd2 inh: inactive

How did O=C(c1ccoc1)N1CCC2(CC1)CC(N(Cc1ccc(F)cc1)C1CC1)CCO2 (stereo not drawn) do in these assays?
Pf Dd2 inh: 13µM*

Results for O=C(c1ccc(Cl)nc1)N1CCc2nc(C3CC3)nc(-c3ccc(Cl)cc3)c2C1 ?
Pf Dd2 inh: -12%

How did COc1ccc(-c2noc(-c3cccn3CC(=O)N3CCN(c4ccccc4OC)CC3)n2)cc1F do in these assays?
Pf Dd2 inh: -23%

Results for Cc1cccc(N2C(=O)CSC23C(=O)N(C)c2ccccc23)c1 (stereo not drawn) ?
Pf Dd2 inh: inactive

Results for CN(Cc1ccc(F)cc1)C1CCCc2ccccc21 (stereo not drawn) ?
Pf Dd2 inh: inactive

What do the screens show for `COc1cccc(CN2Cc3nc(N(C)c4ccccc4)ccc3OCC2=O)c1`?
Pf Dd2 inh: 15%[44.1 µM]

Results for FC(F)(F)CN1C2CCC1CN(c1nccc(C(F)(F)F)n1)C2 ?
Pf Dd2 inh: 16%

How did CN1CCCC2(CCN(C(=O)Cc3c[nH]c(=O)n(C)c3=O)C2)C1=O (stereo not drawn) do in these assays?
Pf Dd2 inh: -6%

What do the screens show for `COc1cc(NC(=O)N2CCCC(Cn3cnc4cccnc43)C2)cc(OC)c1` (stereo not drawn)?
Pf Dd2 inh: -27%

How did CCCN1CCN(C(=O)Cn2c(-c3cccs3)cc3cc(F)ccc32)CC1 do in these assays?
Pf Dd2 inh: -18%

Results for COCC1CN(C2CCC2)CC12CCN(C(=O)C1CC=CC1)CC2 (stereo not drawn) ?
Pf Dd2 inh: inactive

What do the screens show for `COCC1CN(C(=O)c2nccc3ccccc23)CC12CCNCC2` (stereo not drawn)?
Pf Dd2 inh: inactive

How did Cc1ccc(-c2[nH]c3ccccc3c2SCCNC(=O)c2ccc(S(=O)(=O)N(C)C)cc2)cc1 do in these assays?
Pf Dd2 inh: 8.9µM*

Results for CCc1cccc2c(C(CC(=O)N3CCCC3)c3cccc([N+](=O)[O-])c3)c[nH]c12 (stereo not drawn) ?
Pf Dd2 inh: 7.9µM*

Results for CC(=O)Nc1ccc(CN2CCCC23Cc2ccccc2CNC3=O)cc1 (stereo not drawn) ?
Pf Dd2 inh: -1%

How did Cn1cc([C@@H](NC(=O)CCC2=NNC(=O)CC2)C2CC(O)C2)cn1 (stereo partly drawn) do in these assays?
Pf Dd2 inh: 0%

What do the screens show for `Cc1nc2c(c(-c3ccc(O)cc3)n1)CN(CC1CC1)CC2`?
Pf Dd2 inh: inactive

How did CCOC(=O)c1c(C)[nH]c(C)c1S(=O)(=O)N1CCCC(C(=O)NCc2ccc(C)cc2)C1 (stereo not drawn) do in these assays?
Pf Dd2 inh: inactive

What do the screens show for `COc1ccc(NC(=O)Cn2nc3n(c2=O)CCCCC3)cc1OC`?
Pf Dd2 inh: inactive

How did Cc1nn2c(c1-c1ccccc1-c1ccccc1)N(Cc1cccc(O)c1)CCC2 do in these assays?
Pf Dd2 inh: 0.79µM*

What do the screens show for `O=C1CCC(CNC(=O)c2nc(-c3ccccc3)cc3[nH]ccc23)N1` (stereo not drawn)?
Pf Dd2 inh: 3%[44.1 µM]

What do the screens show for `COc1cccc([S+](=O)([O-])N2CCC(C(=O)O)(c3ccccc3)CC2)c1`?
Pf Dd2 inh: 7%

Results for c1cc(Cn2cccn2)cc(-c2cn(CC3CNCCO3)nn2)c1 (stereo not drawn) ?
Pf Dd2 inh: -6%

Results for CCC1CCCCN1CCCNC(=O)CCc1cc2cc(OC)ccc2[nH]c1=O (stereo not drawn) ?
Pf Dd2 inh: -20%

Results for Cc1ccc(NC(=O)N2CC(C(=O)N(C)C)C3(CCOCC3)C2)cc1Cl (stereo not drawn) ?
Pf Dd2 inh: -17%

Results for CCN(C(=O)CSc1nc(-c2ccc(C(C)C)cc2)no1)c1ccccc1 ?
Pf Dd2 inh: 1.1µM*

How did Cc1ccc(C(c2cccnc2)n2cc(-c3cncnc3)nn2)cc1C (stereo not drawn) do in these assays?
Pf Dd2 inh: 4%

How did Cc1cc(-n2c(SCc3ccccc3F)nc3[nH]ncc3c2=O)ccc1Cl do in these assays?
Pf Dd2 inh: -27%

How did O=C(NCc1ccccc1)c1ccc2c(c1)n(Cc1ccc(F)cc1)c(=O)c1ccnn12 do in these assays?
Pf Dd2 inh: inactive

What do the screens show for `O=C(O)c1ccc(CN2CC[C@@H](c3ccc4c(c3)OCO4)[C@H](O)C2)cc1`?
Pf Dd2 inh: -13%
